# Results published in PubChem BioAssay AID2235 (The Scripps Research Institute Molecular Screening Center, 2010).
# Screen size: about 320,000 compounds; about 2,800 (0.88%) were called active. The list comes from a sample in which actives are over-represented; it also holds similar structures and randomly drawn compounds. Unmarked numbers belong to inactive results.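 The calls were made as follows: active = inhibition above the mean inhibition of all tested compounds plus 3 SD, computed separately for each screening campaign (cut at about 15% in these data); inactive = the rest.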
# Target: Serine/threonine-protein phosphatase PP1-alpha catalytic subunit (Homo sapiens) (UniProt P62136)
# Sequence (P62136 whole entry, looked up): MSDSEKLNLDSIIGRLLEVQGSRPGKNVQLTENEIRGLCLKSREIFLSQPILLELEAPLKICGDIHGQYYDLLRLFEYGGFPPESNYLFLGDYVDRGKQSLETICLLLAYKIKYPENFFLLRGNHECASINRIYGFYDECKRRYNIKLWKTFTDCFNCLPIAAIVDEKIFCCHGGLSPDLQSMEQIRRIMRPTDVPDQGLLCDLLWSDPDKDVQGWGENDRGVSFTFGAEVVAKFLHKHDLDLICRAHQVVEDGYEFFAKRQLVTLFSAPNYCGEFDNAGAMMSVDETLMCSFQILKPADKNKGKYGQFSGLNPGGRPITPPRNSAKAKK
# Assay: PP1-alpha phosphatase inhibitors, primary screen, counter-screen for PP5 inhibitor project, biochemical, fluorescence, OMFP substrate, single point (AID 2235)
# Details: purified PP1alpha, at 6.7 µM, stronger effect = higher value
row,SMILES,inhibition
1,CC(C)(C)C(=O)NC(NC(=S)Nc1ccc(S(N)(=O)=O)cc1)C(Cl)(Cl)Cl (stereo unspecified),1.25%
2,O=C(Nc1nnc(CCOCCOCCc2nnc(NC(=O)c3ccco3)s2)s1)c1ccco1,-2.12%
3,Clc1ccc(-n2nnnc2-c2cnc(-c3ccccn3)nc2-c2cccs2)cc1,75.5% (active)
4,Cc1noc(/C=C/c2ccco2)c1S(=O)(=O)N1CCC(C(=O)N2CCc3ccccc32)CC1,15.4% (active)
5,Cn1c(Nc2cccc(Cl)c2)nc2ccccc21,-3.75%
6,Cc1cc(C)c(-c2csc(NC(=O)CCCc3nc4ccccc4c(=O)[nH]3)n2)c(C)c1,1.77%
7,Cc1ccc(NC(=O)CN(C)C(=O)COC(=O)c2nccnc2N)cc1,6.11%
8,Cc1cc(N2C(=O)C(O)=C(C(=O)c3ccc(C)o3)C2c2ccc(OCc3ccccc3)cc2)no1 (stereo unspecified),26.8% (active)
9,Nc1ccc2nc3c(=O)[nH]c(=S)[nH]c3nc2c1,41.9% (active)
10,Cc1ccc(O)c(CNc2nc3ccccc3n2C)c1,-1.3%
11,CC(C)Cn1c(N)c(C(=O)COC(=O)C2CCCN2C(=O)c2cccs2)c(=O)n(C)c1=O (stereo unspecified),3.85%
12,COc1ccc(CN(C)C(=O)c2cc(-c3ccc(C)cc3C)nc3ccccc23)c(OC)c1OC,1.42%
13,COCCNC(=O)Nc1ccc2nc(-c3ccco3)c(-c3ccco3)nc2c1,22.8% (active)
14,CC1CCCCN1S(=O)(=O)c1ccc(C(=O)Nc2nnc(-c3cccs3)o2)cc1 (stereo unspecified),25.9% (active)
15,Cc1nn(-c2ccccc2)c2[nH]c(C(F)(F)F)cc(=O)c12,2.68%
16,CCCCNCc1ccc(SC)cc1,-2.43%
17,O=C(NCCN1CCOCC1)c1cc(-c2cccs2)nc2ccccc12,-5.13%
18,C=CCn1c(SCc2csc(C)n2)nc2scc(-c3ccc(C)o3)c2c1=O,-0.82%
19,O=C1N=C2SCCN2/C1=C\c1c(Cl)cccc1Cl,15.4% (active)
20,O=C(NCc1ccccc1)C(c1cccnc1)N(C(=O)c1csnn1)c1ccc(F)cc1 (stereo unspecified),8.74%
21,COC(=O)Cn1cc(/C=C/[N+](=O)[O-])c2ccccc21,-3.58%

row,SMILES,inhibition
1,COCC(C)NC(=O)COc1nncc2ccccc12 (stereo unspecified),-1.71%
2,CCC(=C/c1sc2ccc3ccccc3c2[n+]1C)/C=C1\Sc2ccc3ccccc3c2N1C,79.3% (active)
3,COC(=O)/C(C#N)=C/c1occc1C,-1.37%
4,C#CCCCc1nc2ccccc2c(=O)n1N,-2.85%
5,O=C(Nc1ccc(F)cc1)N1CCCC(c2nc3c(nnn3Cc3ccccc3Cl)c(=O)[nH]2)C1 (stereo unspecified),4.93%
6,O=C(c1ccccc1)N1N=C(c2ccccc2O)CC1c1ccc(Br)cc1 (stereo unspecified),6.46%
7,CCOC(=O)C1=C(O)/C(=C/c2ccc(OCC(=O)Nc3ccc(C)cc3)cc2)N=C1C,15.1%
8,Cc1ccc(OCC(=O)N2CCN(S(=O)(=O)c3ccc(Cl)s3)CC2)cc1C,2.28%
9,Cc1ccc(-n2nc3ccc(NC(=O)/C=C/c4ccco4)cc3n2)cc1C,19.2% (active)
10,Clc1ccccc1CSc1nnc(-c2ccco2)c(-c2ccco2)n1,24.6% (active)
11,CCOc1cc(N2CCOCC2)c(OCC)cc1NC(=O)COc1cccc2cccnc12,2.8%
12,O=C(Nc1cccc(-c2nc3ccccc3[nH]2)c1)c1ccc(C(=O)Nc2cccc(-c3nc4ccccc4[nH]3)c2)cc1,18.9% (active)
13,COCCCn1c(SCC(=O)Nc2oc(C)c3c(C)n[nH]c(=O)c23)nc2sc3c(c2c1=O)CCC3,-2.04%
14,Cc1cccnc1NC(=O)c1cccc(S(=O)(=O)N2CCN(c3ccc(F)cc3)CC2)c1,-3.22%
15,Cc1cc(S(=O)(=O)NCC(C)C)ccc1OCC(=O)NC1CC1,-3.62%
16,Cc1noc(/C=C/c2ccco2)c1S(=O)(=O)N1CCC(C(=O)Nc2ccc(Cl)cn2)CC1,0.73%
17,CCCCN(CCCC)CCC(O)c1cc2c(Cl)cc(Cl)cc2c2cc(C(F)(F)F)ccc12 (stereo unspecified),17% (active)
18,COc1ccc(OC)c(NC(=O)CN(Cc2ccc(Cl)cc2)S(C)(=O)=O)c1,0.99%
19,CCOc1ccc(C(=O)Nc2ccc(S(=O)(=O)NCC3CCCO3)cc2)cc1OCC (stereo unspecified),-1.6%
20,Cc1ccc(NC(=S)Nc2ncccc2C)c(C)c1,-1.13%
21,COc1ccc(-c2nn(-c3ccccc3)cc2/C=C2/SC(=S)N(CCCC(=O)O)C2=O)c(C)c1,23.3% (active)

row,SMILES,inhibition
1,Cc1nc2cc(NC(=O)NCc3ccccc3)ccc2o1,-6.2%
2,NNC(=O)c1cnn(-c2ccccc2)c1C(F)(F)F,0.34%
3,Cc1ccccc1-n1c(SCC(=O)Nc2cccc3ccccc23)nc(O)cc1=O,15.6% (active)
4,CCOc1ccc(-n2c(SCC(=O)Nc3ccc(OC)cc3)nc3sc4c(c3c2=O)CCN(C)C4)cc1,11.8%
5,CCCn1nnnc1NCc1ccc(CC)cc1,0.05%
6,COC(=O)c1ccc(-c2c(-c3ccccc3)ncc3cc(OC)c(OC)cc23)cc1,1.2%
7,O=S(=O)(c1ccc(F)cc1)N1CCN(C(=S)NCc2ccco2)CC1,-1.26%
8,CC(=O)c1ccc(N2C(=NC(=O)C(C)C)SC3CS(=O)(=O)CC32)cc1 (stereo unspecified),-3.39%
9,CCOc1cc(C2C(C(=O)c3ccco3)=C(O)C(=O)N2Cc2ccccc2)ccc1O (stereo unspecified),4.74%
10,OC(CNCCc1ccc(Cl)cc1Cl)COc1ccccc1 (stereo unspecified),10.6%
11,O=C(CN1C(=O)C2C3C=CC(C3)C2C1=O)NCC1COc2ccccc2O1 (stereo unspecified),0.06%
12,CC(=O)[C@@]12O[C@@H]1C[C@H]1[C@@H]3CC[C@H]4C[C@@H](O)CC[C@]4(C)[C@H]3CC[C@@]12C,0.47%
13,Cc1ccc(C2=N/C(=C\c3ccc(OS(=O)(=O)c4ccc(C)cc4)cc3)C(=O)O2)cc1,0.93%
14,Cc1cccc(NC(=O)c2ccc(S(=O)(=O)N(C)CC3CCCO3)cc2)c1C (stereo unspecified),0.75%
15,CCN(CC)CCC(c1ccc2c(c1)OCO2)c1c(OC)cc(OC)c2c(-c3ccccc3)cc(=O)oc12 (stereo unspecified),1.96%
16,O=C(Nc1ccc(S(=O)(=O)Nc2nccs2)cc1)c1cc(=O)[nH]c2ccccc12,0.73%
17,O=C(CCN1C(=O)[C@@H]2Cc3ccccc3CN2C1=O)NCCc1ccccc1,-2.43%
18,CCN(CC(=O)Nc1cc(Cl)ccc1C)C(=O)CN1C(=O)NC2(CCCC2)C1=O,0.75%
19,O=C(CCC1CCCC1)N=C1SC2CS(=O)(=O)CC2N1Cc1ccccc1 (stereo unspecified),5.06%
20,CCN(CCCNC(=O)c1ccc2c(c1)NC(=O)CN2C)c1cccc(C)c1,-0.43%
21,Cc1cc(C)c(S(=O)(=O)NCCCN2CCOCC2)cc1Br,-3.53%

row,SMILES,inhibition
1,C/C(=N\c1nc2ccccc2n1C)c1cc(Cl)ccc1O,22% (active)
2,Cc1cc(C)nc(N/N=C/c2c(CO)cnc(C)c2O)n1,1.96%
3,COC(=O)C1NN=C(C(=O)c2ccc(Br)cc2)C1c1cccc(Br)c1 (stereo unspecified),1.62%
4,c1ccc(C2CNCc3c2ccc2ccccc32)cc1 (stereo unspecified),3.78%
5,CC(=O)Nc1ccc(C(=O)Nc2nc(-c3cc(C)n(Cc4ccccc4)c3C)cs2)cc1,3.86%
6,CCN(CCNC(=O)C1=C(C)C(=O)OC12CCC(C)CC2)c1ccccc1 (stereo unspecified),-1.92%
7,Cc1nnc(NC(=O)/C=C/c2ccco2)s1,-3.35%
8,CCCCn1c(N)c(N(CCOC)C(=O)c2cccc(OCc3ccccc3)c2)c(=O)[nH]c1=O,-1.96%
9,COc1ccc(CCNC(=O)C2CC3Cn4c(nc5cc(C)c(C)cc54)C3N2C)cc1 (stereo unspecified),-2.39%
10,COc1cccc(/C=N/Nc2cc(C)nc(-c3ccccc3O)n2)c1O,6.15%
11,Cc1ccc(-c2nc3ccccc3[nH]2)cc1N,-2.81%
12,c1ccc(-c2cc(-c3ccccc3)[nH]n2)cc1,2.76%
13,Cc1cccc(OCC(O)Cn2c(=N)n(CCN3CCOCC3)c3ccccc32)c1 (stereo unspecified),26% (active)
14,CSc1ccc(/C=N\NC(=O)CC(=O)NC(C)C)cc1,-3.41%
15,CN(C(=O)COC(=O)c1cc(-c2ccco2)nc2ccccc12)C1CCS(=O)(=O)C1 (stereo unspecified),41.1% (active)
16,C/C(CC(O)(/C=N/O)c1ccccc1)=N\O (stereo unspecified),31.4% (active)
17,CC(C)NC(=O)NC(=O)COC(=O)c1ccc(NC(=O)CC#N)cc1,-2.32%
18,O=C(Nc1nnc(-c2ccco2)o1)c1ccc(S(=O)(=O)N2CCOCC2)cc1,1.14%
